Screening data from PubChem BioAssay.
A selection: hits, their analogues and other compounds. The true share with any hit is near 3.9%.
VDR inh = blocks the human vitamin D receptor; hit rate 0.93% among 400,000; Potency, µM, most hits filed as inhibitors; VDR-SRC2-3 peptide fluorescence polarization, 2 h; P11473; AID 504847
Target sequence (P11473 whole entry, looked up): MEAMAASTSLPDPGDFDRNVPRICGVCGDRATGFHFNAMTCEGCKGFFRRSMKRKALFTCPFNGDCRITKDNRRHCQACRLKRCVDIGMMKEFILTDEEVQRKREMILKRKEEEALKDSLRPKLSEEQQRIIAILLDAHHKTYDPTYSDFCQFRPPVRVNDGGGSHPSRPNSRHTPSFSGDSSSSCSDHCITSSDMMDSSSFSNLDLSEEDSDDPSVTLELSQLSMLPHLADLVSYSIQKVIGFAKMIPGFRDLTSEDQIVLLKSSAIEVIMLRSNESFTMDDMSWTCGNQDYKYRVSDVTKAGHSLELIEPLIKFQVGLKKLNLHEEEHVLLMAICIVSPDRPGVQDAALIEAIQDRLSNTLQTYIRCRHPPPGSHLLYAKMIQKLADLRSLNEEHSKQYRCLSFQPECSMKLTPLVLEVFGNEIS
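Inhibition of the VDR/SRC2-3 peptide interaction is quantified by fluorescence polarization. Compounds (23 nl, pintool) incubate with the reagents for 2 hours at ambient room temperature.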
BRCA1 expr act = activators of BRCA1 expression | MCF7-BRCA1-FFLuc reporter, luminescence, 48 h; response scale: scaled: vehicle 0%, 10 µM genistein 100% | Potency, µM (series often up to 46.1 µM), hits mostly activators | hit rate 1.1% among 380,000; further: nearly all actives have a fitted effect of over 80% in size
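MCF7-BRCA1-FFLuc, 2000 cells/well; 2 h attach, 37 °C/5% CO2; compound 48 h; luciferase substrate 15 min; luminescence end-point. Norm. to genistein 10 microM max activation and DMSO; concentration-response curves fitted.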
Tb PFK block = blocks T. brucei phosphofructokinase. O15648. T. brucei PFK, ADP-Glo luminescence. Potency, µM (titrated, usually from 57.5 µM), actives largely listed as inhibitors. hit rate 0.17% among 330,000; further: nearly all actives have a fitted effect of over 60% in size
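PFK 1.25 nM, F6P 0.5 mM, ATP 0.1 mM, 0.1 M TEA pH 8.0, 5 mM MgCl2, 0.01% Tween20, 0.1% BSA; 45 min RT. ADP-Glo readout. qHTS titration up to 57 uM; curves fitted, compounds curve-classed.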
PLK1 PBD inh = inhibitors of human PLK1 polo-box domain binding; Plk1 PBD binding of FITC phosphopeptide, fluorescence polarization; P53350; hit rate 2.8% among 360,000; Potency, µM, actives largely listed as inhibitors; AID 720504; further: series mostly up to about 57 µM; nearly all actives have a fitted effect of over 65% in size
A number is an active result; i = inactive; ? = inconclusive; nt = no result given; [ ] = another dose, or the depositor's remark. The call rests on the fitted dose curve; in most records, active means well fitted curve in the direction sought with a large enough effect; inconclusive means small, poorly fitted or top-dose-only effect, or another doubt; inactive means no such curve, though single readings can be large; an effect the other way counts as inactive or inconclusive.

SMILES	VDR inh	BRCA1 expr act	Tb PFK block	PLK1 PBD inh
CSc1nc2c(c(=O)[nH]c(=O)n2C)n1Cc1ccc(Cl)cc1	89µM	i	i	6µM
COc1cc2c(cc1OC)C1O[C@](c3ccsc3)(C2)Oc2cc(-c3ccccc3)oc(=O)c21	nt	nt	i[11.5 µM]	nt
O=C(OCCN1CCOCC1)c1ccc2c(c1)OCCO2	i	7.94µM	nt	i
CCCc1nnc(NC(=O)CCS(=O)(=O)Cc2ccccc2)s1	i	i	i	i
C/C(=N\NC(=O)c1ccc(Cn2cc([N+](=O)[O-])cn2)o1)c1cccc(NC(=O)c2cccnc2)c1	i	i	i	i
CCC(CC)c1nnc(NC(=O)CS(=O)(=O)c2ccccc2)s1	?	i	i	9.47µM
CC(C)COc1ccc(-c2nn(-c3ccccc3)cc2/C=C2/SC(=S)N(CC(=O)O)C2=O)cc1	i	i	?	21.2µM
COc1ccc(CCn2c3c(c(=O)[nH]c2=S)CN(C)CN3)cc1OC	i	i	nt	nt
CCn1c(SC(=O)NC2CCCCC2)nnc1-c1cccs1	i	i	i	2.67µM
CCc1sc(C(=O)Nc2ccc(NC(C)=O)cc2)cc1C	i	i	i	i
COc1ccc(S(=O)(=O)N2CCOCC2)cc1NC(=O)C1CCCCN1S(=O)(=O)c1ccccc1 (centres undefined)	i	i	nt	i
CCC(=O)N1N=C(c2ccc(C)o2)CC1c1ccc(N(C)C)cc1 (centres undefined)	i	i	i	i
O=C(CSCc1ccccc1)N1CCN(c2ccc(F)cc2)CC1	i	i	i	i
COc1ccc(C)cc1NC(=O)CN1CCN(c2ccccn2)CC1	?	i	i	27µM
COc1ccc(C(=O)c2sc(Nc3ccc(NC(C)=O)cc3)nc2C)cc1	i	i	i	i
COc1cc(SC)ccc1C(=O)NCCOc1ccc(F)cc1	i	10µM	i	i
Cc1ccc(/C=N/NC(=O)c2nnn(-c3nonc3N)c2CNc2ccccc2)cc1	?	i	i	18.9µM
COc1ccc(N2CCN(C(=O)c3cc4cc5ccc(Cl)cc5nc4o3)CC2)cc1	i	i	nt	nt
Cc1ccc(C(=O)CCS(=O)(=O)c2ccc(Cl)cc2)cc1	?	i	i	?
CCC(=O)c1ccc(OCc2ccc(C(=O)OC)cc2)cc1	i	i	i	i
Cc1ccc(NC(=O)c2nc(S(=O)(=O)Cc3ccc(F)cc3)ncc2Cl)cc1C	i	nt	nt	nt
Cc1ccccc1C(=O)NC(=S)Nc1ccc(S(=O)(=O)N(C)c2ccccc2)cc1	i	i	i	27µM
Cn1ccnc1SCC(=O)NC1CCCC1	i	i	i	i
COc1cccc(NC(=O)CCc2c(C)nc3c4cccnc4nn3c2C)c1	i	nt	nt	nt
O=C(O)CSc1nnnn1C1CCCCC1	70.8µM	i	i	15µM
SMILES	VDR inh	BRCA1 expr act	Tb PFK block	PLK1 PBD inh
CCOc1ccc2cc(C(=O)c3ccccc3)c(=O)oc2c1	i	10µM	i	i
O=C(OCc1ccccc1Cl)c1ccc(-c2nnn(Cc3ccccc3Cl)n2)cc1	i	i	nt	nt
CS(=O)(=O)N1CCN(c2nc(-c3cccs3)nc3ccccc23)CC1	i	i	nt	nt
O=C(CCl)NC1CCCc2ccccc21 (centres undefined)	i	i	i	27µM
CC(=O)N1c2ccc(S(=O)(=O)N3CCCC3)cc2CC1C(=O)NCc1cccc(F)c1 (centres undefined)	i	i	i	24µM
Cc1ccccc1Nc1c(-c2ccc(O)cc2)nc2c(C)cccn12	i	nt	nt	nt
COc1cccc(C(=O)NC2CCN(CC(=O)Nc3nccs3)CC2)c1	i	i	i	24µM
CC(Oc1ccc(F)cc1)C(=O)Nc1cc(S(=O)(=O)N2CCOCC2)ccc1N1CCCCC1 (centres undefined)	i	i	i	i
NS(=O)(=O)c1ccc(NC(=S)NCc2ccco2)cc1	?	i	?	27µM
COc1ccc(OC)c(C2=NS(=O)(=O)N(C)C(C(=O)NCc3cccs3)=C2)c1	?	i	i	27µM
Cc1cc(N2C(=O)C(O)=C(C(=O)c3ccc(C)o3)C2c2cccs2)no1 (centres undefined)	i	i	i	i
N#CCCN(Cc1cccnc1)C(=S)NC(=O)c1ccco1	i	i	i	i
COc1cc2c(cc1OC)C1C(=O)c3c(O)cc4c(c3OC1CO2)C=CC(C)(C)O4 (centres undefined)	i	nt	nt	nt
O=C(CCNS(=O)(=O)c1ccc(Br)cc1)NCc1ccc(Cl)cc1	i	i	i	27µM
Cc1cccc(Nc2cc(C)nc3nc(Cc4ccc(Cl)cc4)nn23)c1	i	i	nt	nt
Cc1ccc2nc(C)cc(N/N=C/c3ccccc3O)c2c1	?	i	i	i
CCSc1ncc(Cl)c(C(=O)Nc2ccc(S(=O)(=O)N3CCC(C)CC3)cc2)n1	i	nt	nt	nt
NC(=O)c1cc(S(=O)(=O)N2CCOCC2)ccc1Sc1ccccc1N	i	i	i	15µM
O=C(Nc1ccc(Cl)cc1)N[C@@H]1CC[C@H](CCNS(=O)(=O)c2ccccc2F)O[C@@H]1CO	nt	nt	nt	i
C/C(=N\NC(=O)c1ccc(F)cc1)c1cccc(NC(=O)c2cccc(F)c2)c1	i	i	i	i
CCOc1ccc(C(=O)Nc2cc(C)ccn2)cc1	35.5µM	i	i	2.99µM
O=C(CSCc1ccccc1)N1CCN(c2ccccc2)CC1	i	11µM	i	i
O=C(O)c1ccc[n+]([O-])c1	i	nt	nt	nt
Fc1ccc(-c2nnc(NC3=NCCCCC3)o2)cc1	i	i	i	i
Cc1ccc(S(=O)(=O)NCCc2csc3nc(-c4ccccc4C)nn23)cc1	i	i	nt	nt
SMILES	VDR inh	BRCA1 expr act	Tb PFK block	PLK1 PBD inh
CCOC(=O)c1ccc(NC(=O)c2c(NCc3cc(OC)c(OC)cc3OC)sc3c2CCCC3)cc1	i	nt	nt	nt
Cc1c(C(=O)Nc2nonc2-c2ccc(F)cc2)oc2ccc(F)cc12	?	i	i	30µM
c1ccc(-c2nnc(NC3=NCCC3)o2)cc1	i	i	i	24µM
Cc1ccc2nc(SCc3nc4ccccc4c(=O)[nH]3)[nH]c2c1	?	4µM	i	?
CN(Cc1ccco1)c1cc(-c2ccccc2Cl)ncn1	44.7µM	nt	nt	nt
COc1ccc(Cn2c(=O)c3oc4ccccc4c3n(Cc3cccc(C(F)(F)F)c3)c2=O)cc1	i	nt	nt	nt
N#CC1=C2SCN(C3CCCCC3)CN2C(=O)CC1c1ccc(F)cc1 (centres undefined)	18µM	nt	nt	nt
O=C(/C=C/c1cccs1)c1ccc(NC(=O)c2cccc(Br)c2)cc1	i	11µM	i	i
CCOc1ccc(NC(=O)Cn2cc(C(=O)CC)c3ccccc32)cc1	79µM	i	i	?
Cc1ccc(C)c(/C=N/Nc2nc3ccccc3c(=O)n2O)c1	i	?	i	24µM
CC(=O)OCCn1c(=O)c2cc3c(=O)n(CCOC(C)=O)c(=O)c3cc2c1=O	i	i	i	12µM
O=C(Nc1ccc(C(O)c2ccccc2)cc1)[C@H]1C[C@H](O)[C@@H](CO)O1 (some centres undefined)	nt	i	nt	i
Nc1nc2c([nH]c(=O)n2C2OC(CO)C(O)C2O)c(=O)[nH]1 (centres undefined)	i	nt	nt	nt
CC(C)(C)c1ccc([C@@H](O)CCCN2CCC(C(O)(c3ccccc3)c3ccccc3)CC2)cc1	i	nt	nt	nt
